The values below come from PubChem BioAssay (EPA / NIEHS).

The nature of experiment [1]: ATG_CRE_CIS: Attagene CIS-FACTORIAL HepG2 Assay for human cAMP Responsive Element (CRE) binding protein 3 (AID 2282926). The following applies: HepG2 CRE cis-reporter, Attagene multiplexed mRNA; actives raise or lower the signal. In short, it runs like this: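 Endogenous CRE-binding activity in HepG2 is reported through a cis-regulated transfected reporter. Following a day of exposure, mRNA levels are determined by reverse transcription PCR and fluorescent fragment analysis; fits run in both directions versus DMSO.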

For experiment [2], the target named is CCAAT/enhancer-binding protein beta (Homo sapiens) (UniProt P17676). The experiment in a line: ATG_C_EBP_CIS: Attagene CIS-FACTORIAL HepG2 Assay for human CCAAT/Enhancer Binding Protein (C/EBP) beta (AID 2282927). Particulars: HepG2 Attagene cis-factorial transcription factor reporter; actives raise or lower the signal. In short, it runs like this: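 HepG2, transient MRTU transfection, 24 h treatment. RT-PCR plus CE fluorescence; DMSO negative control, bidirectional fit.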
CCAAT/enhancer-binding protein beta (Homo sapiens), sequence (P17676 whole entry, looked up): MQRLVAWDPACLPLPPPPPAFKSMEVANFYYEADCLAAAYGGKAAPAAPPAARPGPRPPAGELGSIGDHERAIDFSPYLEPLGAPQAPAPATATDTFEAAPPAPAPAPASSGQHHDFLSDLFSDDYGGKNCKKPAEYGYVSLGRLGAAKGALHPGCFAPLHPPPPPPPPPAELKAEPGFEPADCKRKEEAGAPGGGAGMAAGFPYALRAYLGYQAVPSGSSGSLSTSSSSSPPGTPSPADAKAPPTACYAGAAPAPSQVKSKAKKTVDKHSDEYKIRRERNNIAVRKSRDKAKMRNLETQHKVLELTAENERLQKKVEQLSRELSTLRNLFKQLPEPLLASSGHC

The nature of experiment [3]: ATG_CMV_CIS: Attagene CIS-FACTORIAL HepG2 Assay for human CMV (Internal Marker) (AID 2282928).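 Further: endpoint acts as a background internal control marker rather than a target.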 Particulars: HepG2 CMV promoter reporter, transcription factor profiling; actives raise or lower the signal. Summed up: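 Cell system: HepG2, transiently transfected multiple reporter units under cis promoters. Exposure: 24 h. Detection: RT-PCR, FAM labeling, HpaI digestion, capillary electrophoresis. Analysis: bidirectional, DMSO baseline.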

Experiment [4] in a line: ATG_DR4_LXR_CIS: Attagene CIS-FACTORIAL HepG2 Assay for human Liver X Receptor (LXR), DR4 submotif (AID 2282929). Particulars: HepG2 Attagene DR4 cis-reporter, mRNA transcription; actives raise or lower the signal. In short, it runs like this:
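Fluorescence intensity of labelled reporter cDNA fragments, separated by capillary electrophoresis, gives the signal. HepG2 cells bearing cis-regulated reporter constructs were treated 24 h; activity fitted bidirectionally relative to DMSO negative control.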

The nature of experiment [5]: ATG_AP_1_CIS: Attagene CIS-FACTORIAL HepG2 Assay for human Activator Protein 1 (AP-1) (AID 2282931). Particulars: HepG2 Attagene cis-factorial AP-1 reporter mRNA; actives raise or lower the signal. Summed up: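 Multiplexed HepG2 reporter assay, 24 h dosing. mRNA induction detected by RT-PCR plus capillary electrophoresis. Activity fitted in both directions against DMSO.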

Experiment [6] in a line: ATG_AP_2_CIS: Attagene CIS-FACTORIAL HepG2 Assay for human Activator Protein 2 (AP-2) (AID 2282932). Particulars: HepG2 AP-2 cis-reporter, Attagene transcription factor profiling; actives raise or lower the signal. In short, it runs like this:
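HepG2 cells transiently transfected with cis-element reporter units and exposed for 24 h. Reporter mRNA measured by RT-PCR, FAM labelling, HpaI digestion and capillary electrophoresis. Changes in either direction fitted relative to DMSO.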

Experiment [7] in a line: ATG_BRE_CIS: Attagene CIS-FACTORIAL HepG2 Assay for human Bone Morphogenetic Protein (BMP) Response Element (BRE) (AID 2282933). The following applies: HepG2 BMP response element reporter, Attagene transcription factor profiling; actives raise or lower the signal. In short, it runs like this:
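Transient MRTU transfection of human HepG2 liver cells; 24 h compound treatment; total RNA isolated, reverse-transcribed, PCR-amplified, 6-FAM labelled, HpaI-cut, capillary electrophoresis. DMSO = negative control/baseline, bidirectional fit.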

In experiment [8] the target is Transcription factor E2F1 (Homo sapiens) (UniProt Q01094). Kind of experiment: ATG_E2F_CIS: Attagene CIS-FACTORIAL HepG2 Assay for human E2F Transcription Factor 1 (AID 2282935). The following applies: HepG2 Attagene cis-reporter, E2F reporter RNA transcripts; actives raise or lower the signal. In short, it runs like this: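 Endogenous E2F1 activity read through cis-promoter reporter units transfected into HepG2. After 24 h compound treatment, reporter mRNA measured by RT-PCR, HpaI digestion and capillary electrophoresis. Bidirectional fit versus DMSO.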
Transcription factor E2F1 (Homo sapiens), sequence (Q01094 whole entry, looked up): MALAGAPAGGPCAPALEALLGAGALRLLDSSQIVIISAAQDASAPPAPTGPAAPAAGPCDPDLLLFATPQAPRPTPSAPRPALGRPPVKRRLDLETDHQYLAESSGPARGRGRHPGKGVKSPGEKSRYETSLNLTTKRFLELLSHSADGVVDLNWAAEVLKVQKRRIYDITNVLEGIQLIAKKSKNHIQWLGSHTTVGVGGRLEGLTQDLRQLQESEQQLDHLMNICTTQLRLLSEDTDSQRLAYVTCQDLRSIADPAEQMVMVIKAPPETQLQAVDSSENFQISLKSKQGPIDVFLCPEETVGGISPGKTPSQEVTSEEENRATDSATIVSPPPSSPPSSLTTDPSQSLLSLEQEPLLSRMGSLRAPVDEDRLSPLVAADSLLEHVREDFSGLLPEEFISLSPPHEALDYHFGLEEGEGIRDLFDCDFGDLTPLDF

A short description of experiment [9]: ATG_E_Box_CIS: Attagene CIS-FACTORIAL HepG2 Assay for human Enhancer Box (E-box) (AID 2282936). Particulars: HepG2 E-box cis-reporter transcription, actives raise or lower the signal. Summed up: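 HepG2 cells transiently transfected with multiplexed cis-element reporter units, dosed 24 h; reporter mRNA quantified by RT-PCR, 6-FAM labelling, HpaI digestion and capillary electrophoresis. E-box (USF1) signal fitted bidirectionally vs DMSO.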

A short description of experiment [10]: ATG_EGR_CIS: Attagene CIS-FACTORIAL HepG2 Assay for human Early Growth Response 1 (EGR1) (AID 2282938). Particulars: HepG2 Attagene CIS-FACTORIAL EGR reporter mRNA; actives raise or lower the signal. In short, it runs like this: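 Activity is taken as induction or loss of reporter mRNA versus DMSO, fitted bidirectionally. Transcripts from cis-regulated reporter units in transiently transfected HepG2 were measured after 24 h by RT-PCR with capillary electrophoresis.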

Experiment [11] can be described thus: ATG_M_19_CIS: Attagene CIS-FACTORIAL HepG2 Assay for M19 Transcription Factor (Internal Marker) (AID 2282939). The following applies: HepG2 Attagene CIS-FACTORIAL M19 internal marker reporter; actives raise or lower the signal. In short, it runs like this: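 Transfect HepG2 with MRTU reporter library → dose chemical, 24 h → isolate total RNA, reverse-transcribe with oligo(dT) → PCR, 6-FAM label, HpaI cut (2 h, 37 C) → capillary electrophoresis. Bidirectional fit vs DMSO.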

Experiment [12] in a line: ATG_Ets_CIS: Attagene CIS-FACTORIAL HepG2 Assay for human Erythroblast Transformation Specific (ETS) (AID 2282941). Particulars: HepG2 ETS cis-reporter transcription, actives raise or lower the signal. Summed up: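 After transient cis-reporter transfection, HepG2 cells receive test chemical for 24 h. Reporter mRNA levels, measured by RT-PCR and capillary electrophoresis fluorescence, are analysed bidirectionally relative to the DMSO baseline.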

The target in experiment [13] is Hepatocyte nuclear factor 3-beta (Homo sapiens) (UniProt Q9Y261). Kind of experiment: ATG_FoxA2_CIS: Attagene CIS-FACTORIAL HepG2 Assay for human Forkhead box A2 (FOXA2) (AID 2282942). Particulars: HepG2 cis-reporter transcription factor activity, 24 h; actives raise or lower the signal. Summed up: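 Reporter transcript induction is measured by fluorescence after capillary electrophoresis of RT-PCR products from HepG2 cells exposed 24 h. Cis-regulated reporter units report endogenous factor activity; curves fitted both directions against DMSO.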
Hepatocyte nuclear factor 3-beta (Homo sapiens), sequence (Q9Y261 whole entry, looked up): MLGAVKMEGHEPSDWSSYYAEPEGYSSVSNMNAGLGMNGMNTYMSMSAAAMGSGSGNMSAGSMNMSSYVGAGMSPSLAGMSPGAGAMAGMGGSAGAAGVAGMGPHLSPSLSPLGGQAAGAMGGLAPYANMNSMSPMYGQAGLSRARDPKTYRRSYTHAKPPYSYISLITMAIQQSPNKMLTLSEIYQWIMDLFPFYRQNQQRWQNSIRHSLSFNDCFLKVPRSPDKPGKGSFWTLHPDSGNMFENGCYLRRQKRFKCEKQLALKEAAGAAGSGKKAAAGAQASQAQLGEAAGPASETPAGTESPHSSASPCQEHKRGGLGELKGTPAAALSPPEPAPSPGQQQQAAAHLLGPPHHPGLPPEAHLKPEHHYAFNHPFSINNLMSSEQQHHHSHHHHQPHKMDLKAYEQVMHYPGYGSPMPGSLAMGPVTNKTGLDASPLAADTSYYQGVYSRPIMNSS

The nature of experiment [14]: ATG_FoxO_CIS: Attagene CIS-FACTORIAL HepG2 Assay for human Forkhead box O (FoxO) (AID 2282943). Particulars: HepG2 Attagene cis-reporter, FoxO element, mRNA; actives raise or lower the signal. Summed up: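 Transfected HepG2 reporter cells exposed to test chemical for 24 h; reporter RNA measured by reverse transcription, PCR and fluorescent capillary electrophoresis; curves fitted for increases and decreases against DMSO.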

Experiment [15] is described as follows: ATG_GATA_CIS: Attagene CIS-FACTORIAL HepG2 Assay for human GATA Binding Protein (AID 2282944). Particulars: HepG2 GATA cis-element reporter, Attagene multiplex mRNA; actives raise or lower the signal. In short, it runs like this: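 Transient MRTU transfection, HepG2, 24 h compound exposure. Total RNA → oligo(dT) RT → PCR → 6-FAM primer extension → HpaI cut → CE. Bidirectional fit vs DMSO.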

Experiment [16] addresses Aryl hydrocarbon receptor (Homo sapiens) (UniProt P35869). The experiment in a line: ATG_Ahr_CIS: Attagene CIS-FACTORIAL HepG2 Assay for human Aryl Hydrocarbon Receptor (Ahr) (AID 2282930). Particulars: HepG2 AhR cis-factorial reporter transcription; actives raise or lower the signal. Summed up:
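Endogenous factor activity is tracked through cis-promoter reporter units transfected into HepG2 cells. Transcript levels at 24 h are read by fluorescent RT-PCR and capillary electrophoresis, with activity in either direction scored relative to DMSO.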

Experiment [17] can be described thus: ATG_M_61_CIS: Attagene CIS-FACTORIAL HepG2 Assay for M61 Transcription Factor (Internal Marker) (AID 2282937). The following applies: HepG2 Attagene CIS-FACTORIAL M61 internal marker reporter; actives raise or lower the signal. In short, it runs like this:
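Endogenous transcription factor activity in HepG2 is read through transiently transfected cis-element reporter units. After 24 h dosing, RNA undergoes reverse transcription, PCR and primer extension with 6-FAM before capillary electrophoresis; DMSO-referenced bidirectional fit.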

Experiment [18] is described as follows: ATG_ERE_CIS: Attagene CIS-FACTORIAL HepG2 Assay for Estrogen Response Element (ERE) (AID 2282940). Particulars: HepG2 ERE cis-reporter, Attagene RNA transcript; actives raise or lower the signal. In short, it runs like this: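 Transient MRTU transfection of human HepG2; cis-element promoters; 24 h dosing; total RNA → RT (oligo dT) → PCR → 6-FAM primer extension → HpaI digest → CE fluorescence. Bidirectional fit, DMSO baseline.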

Experiment [19] is described as follows: ATG_GLI_CIS: Attagene CIS-FACTORIAL HepG2 Assay for human Zinc Finger Protein GLI1 (AID 2282945). Particulars: HepG2, Attagene cis-factorial reporter mRNA, GLI element; actives raise or lower the signal. Summed up:
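Transiently transfected HepG2 cells report endogenous transcription factor activity via cis-element-driven reporter units. After 24 h compound exposure, reporter mRNA was measured by RT-PCR with capillary electrophoresis; bidirectional fitting against DMSO baseline.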

The target of experiment [20] is Retinoic acid receptor alpha (Homo sapiens) (UniProt P10276). Kind of experiment: ATG_DR5_RAR_CIS: Attagene CIS-FACTORIAL HepG2 Assay for human Retinoic Acid Receptor Alpha (RARE), DR5 submotif (AID 2282934). Particulars: HepG2 Attagene cis-factorial RARE DR5 reporter, mRNA; actives raise or lower the signal. In short, it runs like this:
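After 24 h of chemical exposure, transiently transfected HepG2 cells were lysed for total RNA; the DR5-regulated reporter transcript was quantified via RT-PCR and capillary electrophoresis, with activity fitted bidirectionally against DMSO.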

Activity calls are given as the source filed them. How the source made its calls: active means hit-call score of the fitted dose curve at least 0.9, where 1 is the maximum; inactive means score below 0.9.

Aryl hydrocarbon receptor (Homo sapiens), sequence (P35869 whole entry, looked up): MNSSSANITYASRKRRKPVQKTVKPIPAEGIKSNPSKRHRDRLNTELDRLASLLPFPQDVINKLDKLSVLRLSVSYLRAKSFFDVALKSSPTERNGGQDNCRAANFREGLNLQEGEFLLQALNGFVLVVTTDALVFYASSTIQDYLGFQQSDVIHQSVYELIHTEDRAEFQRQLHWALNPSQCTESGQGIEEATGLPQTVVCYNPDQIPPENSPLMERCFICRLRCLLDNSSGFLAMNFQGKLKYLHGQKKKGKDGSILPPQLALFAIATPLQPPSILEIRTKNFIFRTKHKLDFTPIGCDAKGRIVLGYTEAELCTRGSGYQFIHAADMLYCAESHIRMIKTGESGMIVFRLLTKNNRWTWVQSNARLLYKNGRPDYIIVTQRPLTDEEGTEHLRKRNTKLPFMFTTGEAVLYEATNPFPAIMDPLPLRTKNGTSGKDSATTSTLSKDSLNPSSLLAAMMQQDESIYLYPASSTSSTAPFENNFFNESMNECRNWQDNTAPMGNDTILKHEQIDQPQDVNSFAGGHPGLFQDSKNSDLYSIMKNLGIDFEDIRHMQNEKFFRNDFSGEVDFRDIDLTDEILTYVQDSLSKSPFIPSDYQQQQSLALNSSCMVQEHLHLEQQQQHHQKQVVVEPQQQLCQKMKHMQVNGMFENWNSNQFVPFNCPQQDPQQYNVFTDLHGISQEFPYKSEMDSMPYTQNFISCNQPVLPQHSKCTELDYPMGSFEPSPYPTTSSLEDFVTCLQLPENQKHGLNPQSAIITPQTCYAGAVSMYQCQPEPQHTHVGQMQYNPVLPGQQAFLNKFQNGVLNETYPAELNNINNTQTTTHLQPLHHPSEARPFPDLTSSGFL
Retinoic acid receptor alpha (Homo sapiens), sequence (P10276 whole entry, looked up): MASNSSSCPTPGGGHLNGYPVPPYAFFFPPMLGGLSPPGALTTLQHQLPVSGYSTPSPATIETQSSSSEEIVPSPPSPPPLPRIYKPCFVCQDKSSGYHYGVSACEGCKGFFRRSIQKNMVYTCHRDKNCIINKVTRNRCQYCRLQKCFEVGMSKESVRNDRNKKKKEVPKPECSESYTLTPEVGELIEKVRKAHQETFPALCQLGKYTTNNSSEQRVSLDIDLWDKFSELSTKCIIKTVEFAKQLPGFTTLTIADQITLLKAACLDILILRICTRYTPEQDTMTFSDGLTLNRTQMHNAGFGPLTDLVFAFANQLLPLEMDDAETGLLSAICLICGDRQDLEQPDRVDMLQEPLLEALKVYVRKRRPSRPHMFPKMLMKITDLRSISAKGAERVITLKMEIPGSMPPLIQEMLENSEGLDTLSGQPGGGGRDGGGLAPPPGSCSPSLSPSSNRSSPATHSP

Take `COCCOCCOCCOCCOCCO`: the result in experiment [1], in experiment [2], in experiment [3], in experiment [4], in [5] and in [6] was inactive. The call in experiment [7], in [8], in [9], in [10], in experiment [11] and in [12] was inactive. Also, the compound was classed as inactive in experiment [13], in [14] and in experiment [15].
Take `CCC(C)(O)CCC=C(C)C` (stereo unspecified): the result in experiment [1], in experiment [2], in experiment [3], in [4], in experiment [16] and in experiment [6] was inactive. Further, the result in [8], in experiment [9], in experiment [17], in experiment [10], in experiment [11] and in experiment [18] was inactive. In addition, the outcome in experiment [12], in [13], in experiment [14], in experiment [15] and in [19] was inactive.
Regarding `CCCC(C)C=O` (stereo unspecified), the compound was called inactive in experiment [1], in experiment [2], in experiment [3], in [4], in [16] and in experiment [6]. Moreover, the compound was classed as inactive in experiment [7], in experiment [8], in experiment [17], in [10], in [11] and in experiment [18]. In addition, the outcome in experiment [12], in [13], in [14], in experiment [15] and in [19] was inactive.
What is called AC50 is the concentration giving half of the maximal activity seen. As for `CCCCCCCCCCCCSC`, the call in experiment [1], in experiment [2], in experiment [4], in experiment [16], in experiment [6] and in [7] was inactive. In addition, the result in experiment [9], in experiment [17], in experiment [10], in experiment [11], in experiment [12] and in experiment [13] was inactive. The compound was called inactive in experiment [14], in experiment [15] and in experiment [19]. The AC50 in [3] was 100 µM (active).
For the compound `Fc1c(F)c(F)c(Br)c(F)c1F`, the compound was classed as inactive in experiment [1], in experiment [2], in [3], in [4], in [16] and in experiment [6]. Also, the call in experiment [20], in experiment [8], in experiment [9], in [17], in experiment [10] and in experiment [11] was inactive. Further, the outcome in experiment [12], in experiment [13], in experiment [14], in [15] and in experiment [19] was inactive.
As for `CC(=O)C=CC1=C(C)CCCC1(C)C`, the outcome in experiment [1], in experiment [2], in experiment [3], in experiment [5], in [6] and in [7] was inactive. In addition, the compound was classed as inactive in [8], in experiment [9], in experiment [17], in experiment [10], in experiment [11] and in experiment [18]. The result in [12], in experiment [13], in experiment [14], in [15] and in experiment [19] was inactive. Also, in experiment [4], the AC50 is 3.8 µM (active).
As to `O=C(O)CN(CCN(CC(=O)O)CC(=O)O)CCN(CC(=O)O)CC(=O)O`, the outcome in experiment [1], in experiment [2], in experiment [3], in experiment [4], in [16] and in [6] was inactive. The compound was called inactive in experiment [20], in [8], in [9], in experiment [17], in experiment [10] and in experiment [12]. For the same compound, the result in [13], in [14], in experiment [15] and in experiment [19] was inactive.
